# Many of the other results were omitted from the sample, so the strongest signals are more common in it than they were.
# Columns and labels:
# Test in all cases: glycan array binding signal (z-score within array); higher = stronger binding
# Conditions in all cases: glycan notation: IUPAC condensed, linker removed
# [1] = molecular target: Fuc(a1-2)Gal(b1-3)[Fuc(a1-4)]GlcNAc
# Method in brief: (§1)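 Arrays were curated from the Consortium for Functional Glycomics database, 3228 in total, and kept only where the protein sequence was available. Binding is expressed as a within-array Z-score. This score was averaged across arrays of the same protein sequence at different concentrations or buffers and across linkers, and negative values can be read as non-binding.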
# [2] = molecular target: Fuc(a1-2)Gal6S(b1-3)GlcNAc6S
# Method in brief: as §1
# [3] = molecular target: Fuc(a1-2)[Gal(a1-3)]Gal(b1-3)GlcNAc
# Method in brief: as §1
# [4] = molecular target: Fuc(a1-2)[Gal(a1-3)]Gal(b1-3)GlcNAc(b1-2)Man(a1-3)[Fuc(a1-2)[Gal(a1-3)]Gal(b1-3)GlcNAc(b1-2)Man(a1-6)]Man(b1-4)GlcNAc(b1-4)GlcNAc
# Method in brief: as §1
# [5] = molecular target: Fuc(a1-3)[Gal(b1-4)]Glc6S
# Method in brief: as §1
# [6] = molecular target: Fuc(a1-3)[Gal(b1-4)]GlcNAc(b1-3)Gal(b1-4)[Fuc(a1-3)]GlcNAc
# Method in brief: as §1
# [7] = molecular target: Fuc(a1-3)[Gal(b1-4)]GlcNAc6S
# Method in brief: as §1
# [8] = molecular target: Gal(a1-3)Fuc(a1-2)Gal(b1-4)GlcNAc(b1-3)[Gal(a1-3)Fuc(a1-2)Gal(b1-4)GlcNAc(b1-6)]GalNAc
# Method in brief: as §1
# Gal(a1-3)Gal(b1-3)GlcNAc = molecular target: Gal(a1-3)Gal(b1-3)GlcNAc
# Method in brief: as §1
# Gal(b1-3)GalNAc = molecular target: Gal(b1-3)GalNAc
# Method in brief: as §1
# [9] = molecular target: Gal(b1-3)GalNAc(a1-3)[Fuc(a1-2)]Gal(b1-4)Glc
# Method in brief: as §1
# Gal(b1-3)GlcNAc(b1-2)Man = molecular target: Gal(b1-3)GlcNAc(b1-2)Man
# Method in brief: as §1
# [10] = molecular target: Gal(b1-3)[Fuc(a1-4)]GlcNAc(b1-2)Man(a1-3)[Gal(b1-3)[Fuc(a1-4)]GlcNAc(b1-2)Man(a1-6)]Man(b1-4)GlcNAc(b1-4)[Fuc(a1-6)]GlcNAc
# Method in brief: as §1
# [11] = molecular target: Gal(b1-3)[Neu5Ac(a2-6)]GalNAc
# Method in brief: as §1
# Gal(b1-4)Glc6S = molecular target: Gal(b1-4)Glc6S
# Method in brief: as §1
# [12] = molecular target: Gal(b1-4)GlcNAc(b1-3)Gal(b1-4)GlcNAc(b1-2)[Gal(b1-4)GlcNAc(b1-3)Gal(b1-4)GlcNAc(b1-6)]Man(a1-6)[Gal(b1-4)GlcNAc(b1-3)Gal(b1-4)GlcNAc(b1-2)Man(a1-3)]Man(b1-4)GlcNAc(b1-4)GlcNAc
# Method in brief: as §1
# [13] = molecular target: Gal(b1-4)GlcNAc(b1-3)Gal(b1-4)GlcNAc(b1-3)Gal(b1-4)GlcNAc(b1-3)Gal(b1-4)GlcNAc(b1-2)Man(a1-3)[Gal(b1-4)GlcNAc(b1-3)Gal(b1-4)GlcNAc(b1-3)Gal(b1-4)GlcNAc(b1-3)Gal(b1-4)GlcNAc(b1-2)Man(a1-6)]Man(b1-4)GlcNAc(b1-4)[Fuc(a1-6)]GlcNAc
# Method in brief: as §1
# [14] = molecular target: Gal(b1-4)GlcNAc(b1-3)Gal(b1-4)GlcNAc(b1-3)GalNAc
# Method in brief: as §1
# [15] = molecular target: Gal(b1-4)GlcNAc(b1-6)Gal(b1-4)GlcNAc
# Method in brief: as §1
# [16] = molecular target: Gal3S(b1-3)[Fuc(a1-4)]GlcNAc
# Method in brief: as §1
# Gal3S6S(b1-4)GlcNAc6S = molecular target: Gal3S6S(b1-4)GlcNAc6S
# Method in brief: as §1
# Gal6P(b1-4)GlcNAc = molecular target: Gal6P(b1-4)GlcNAc
# Method in brief: as §1
# Gal6S(b1-4)Glc6S = molecular target: Gal6S(b1-4)Glc6S
# Method in brief: as §1
# GalNAc(b1-4)GlcNAc6S = molecular target: GalNAc(b1-4)GlcNAc6S
# Method in brief: as §1
# [17] = molecular target: Glc(a1-4)Glc(a1-4)Glc(a1-4)Glc
# Method in brief: as §1
# [18] = molecular target: GlcNAc(b1-2)Gal(b1-3)GalNAc
# Method in brief: as §1
# [19] = molecular target: GlcNAc(b1-2)Man(a1-3)[GlcNAc(b1-2)Man(a1-6)]Man(b1-4)GlcNAc(b1-4)[Fuc(a1-6)]GlcNAc
# Method in brief: as §1
# [20] = molecular target: GlcNAc(b1-2)[GlcNAc(b1-6)]Man(a1-6)[GlcNAc(b1-2)Man(a1-3)]Man(b1-4)GlcNAc(b1-4)GlcNAc
# Method in brief: as §1
# [21] = molecular target: GlcNAc(b1-3)Gal(b1-4)GlcNAc(b1-3)Gal(b1-4)GlcNAc(b1-3)GalNAc
# Method in brief: as §1
# [22] = molecular target: GlcNAc(b1-3)[GlcNAc(b1-4)][GlcNAc(b1-6)]GlcNAc
# Method in brief: as §1
binder,measurement,setting,value
CaSRK1 (Capsicum annuum) (protein) MALCKIFPFAFILLSCSCYLISGQRFDYPTANLSTTWINSVSAPHSIDYTDGSRIRAILLRGTFGPRYACGFYCNGNCESYLFAIFIVQTNSASQITSPAIGFPQVVWSANRNNPVKINSTLQLTAEGDLVLRDADGTLAWSTNTAGKSVAGLSLTDEGNLALFDSKNATVWQSFDHPTDALVPGQKLVPGMKLTASVSRTNWTAGGLFALSAIDNGLVAFVESNPPQKYFEASVGGSNTSGGSNYVKYLNGSLTLFTHSADTTELILISITPASSAQYMKLESNGHLKVYEWTSRGWREVDDLLTGFRGECNYPTVCGRYGICTMGQCSCPTSSSSRTYFRPIDVRRPSLGCSEVTKLTCQNTKKHSPLEVEDVDYFAFKAGISDTDLNTCKRACLEKCSCKAAFFRSGLNSSRTRGDCYLPTEIFSIMNNEKDRTRYDSVAFIKVQV,glycan array binding signal (z-score),[1],-0.523
same,glycan array binding signal (z-score),[2],2.31
same,glycan array binding signal (z-score),[3],2.37
same,glycan array binding signal (z-score),[4],-0.546
same,glycan array binding signal (z-score),[5],-0.056
same,glycan array binding signal (z-score),[6],0.387
same,glycan array binding signal (z-score),[7],0.606
same,glycan array binding signal (z-score),[8],3.39
same,glycan array binding signal (z-score),Gal(a1-3)Gal(b1-3)GlcNAc,3.11
same,glycan array binding signal (z-score),Gal(b1-3)GalNAc,-0.395
same,glycan array binding signal (z-score),[9],0.178
same,glycan array binding signal (z-score),Gal(b1-3)GlcNAc(b1-2)Man,5.29
same,glycan array binding signal (z-score),[10],-0.295
same,glycan array binding signal (z-score),[11],-0.368
same,glycan array binding signal (z-score),Gal(b1-4)Glc6S,-0.386
same,glycan array binding signal (z-score),[12],3.63
same,glycan array binding signal (z-score),[13],0.677
same,glycan array binding signal (z-score),[14],2.85
same,glycan array binding signal (z-score),[15],0.04
same,glycan array binding signal (z-score),[16],-0.07
same,glycan array binding signal (z-score),Gal3S6S(b1-4)GlcNAc6S,2.4
same,glycan array binding signal (z-score),Gal6P(b1-4)GlcNAc,-0.342
same,glycan array binding signal (z-score),Gal6S(b1-4)Glc6S,0.802
same,glycan array binding signal (z-score),GalNAc(b1-4)GlcNAc6S,0.352
same,glycan array binding signal (z-score),[17],0.933
same,glycan array binding signal (z-score),[18],-0.097
same,glycan array binding signal (z-score),[19],-0.143
same,glycan array binding signal (z-score),[20],-0.46
same,glycan array binding signal (z-score),[21],-0.477
same,glycan array binding signal (z-score),[22],-0.34

# Reference: the supplement of paper PMC8728848
